From PubChem BioAssay (NCI) come the findings set out here.

Several values for one entry are separate records, joined by “and”; a condition that tells them apart may be missing. Identical values can stand only once. The panel holds about 83,000 compounds, 20% with a hit somewhere; the sample as a whole holds those more often.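 Plates (96-well) were seeded with cells, treated with compound at one concentration, and incubated for 48 hours before percent growth was determined.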 Activity calls are given as the source filed them. Rule for the calls: active = growth percent below 10; inactive = the rest.

This assay has as its system MDA-MB-468 breast. Put plainly: NCI-60 one-dose screen, 48 h (100 = growth as untreated, 0 = no growth, -100 = all killed). Particulars: 10 µM unless noted.
Turning to `COc1ccc(-c2c(C)noc2-c2ccc(O)cc2O)cc1`, the growth was 77.8% (inactive). `S=c1[nH]nc(CSc2ncnc3c2c(-c2ccccc2)cn3-c2ccc(Cl)cc2)o1`: the growth was 108% (inactive). As for `COc1cccc(N2CCN(c3ncnc4cc[nH]c34)CC2)c1`, the growth was 18.8% (inactive). Turning to `O=C(NCCNc1nccc(-c2c(-c3cccc(O)c3)nc3sccn23)n1)Nc1cccc(C(F)(F)F)c1`, the growth was -40.6% (active). Consider `CS(=O)(=O)Nc1ccc(Nc2c3ccccc3nc3cc(N)ccc23)cc1`, for which the growth was -52.9% (active).

In the case of `CCOC(=O)c1c(C)oc2ncnc(Nc3ccc(C(=O)NCCc4ccccc4)cc3)c12`, the growth was 90.7% (inactive).

Take `CC1(O)CCCCC1O` (stereo not given): the growth is 108% (inactive). With `N#C/C(=C\c1ccc(-c2ccccc2)o1)c1nc(-c2ccco2)cs1` the figure was -32.4% (active); with `C=C1C(=O)O[C@H]2[C@H]1CC/C(CNC(=O)/C=C/c1ccc(Br)cc1)=C\CC[C@@]1(C)O[C@@H]21`, -58.5% (active). For `COc1ccc(/C=N/Nc2cc(=O)[nH]c3ccc(C)cc23)cc1`, the growth was 101% (inactive).

For the compound `Cc1sc2nc(NCCc3c[nH]c4ccc(Cl)cc34)[nH]c(=O)c2c1C`, the growth is 4.19% (active). Take `O=C1/C(=C\c2c[nH]c3ccccc23)c2ccccc2N1c1c(Cl)cccc1Cl`: the growth is 8.39% (active). `COc1cc(CC#N)c([N+](=O)[O-])cc1OC`: the growth was 100% (inactive). With `O=S(=O)(c1ccccc1)N1CCCc2ccccc21` the figure was 104% (inactive); with `CC/C(=C(/c1ccc(Cl)cc1)c1ccc(OCCN(CC)CC)cc1)c1ccc(OC)cc1`, 38% (inactive). Consider `CC(=O)O[C@H]1CC[C@]2(C)[C@H]3CC=C4[C@@H]5CC(C)(C)CC[C@]5(C(=O)N5CCN(CCC#N)CC5)CC[C@@]4(C)[C@]3(C)CC[C@H]2C1(C)C`, for which the growth was 32.2% (inactive). As to `Cc1ccc(NC(=S)N2CCOCC2)cc1C`, the growth was 83.5% (inactive). Regarding `Cc1cccc(C)c1N1C(c2ccccc2)=NNC12C=CC(=O)c1c(O)cccc12` (stereo not given), the growth is 85.1% (inactive). Turning to `O=C(O)c1cn(-c2ccccc2)nc1-c1ccc(O)cc1`, the growth is 98.3% (inactive).

With `Fc1cccc(-c2[nH]nc3nc(Nc4cccnc4)sc23)c1`, the growth was 11.9% (inactive). For the compound `COc1ccc(C(=O)Cn2c(C(=O)c3ccc(OC)cc3)nc3ccccc32)cc1`, the growth was 17% (inactive).

On to `CCCOc1cc2ccccc2cc1C(=O)Nc1nc(NC)c2c(ccc3nccc32)[nH]1`, for which the growth was -59.7% (active). With `CCCCCn1sc(=O)n(Cc2ccc(CNC(=O)OCc3ccc4c(Cl)cc(Cl)c(O)c4n3)cc2)c1=O`, the growth is 59.8% (inactive).

On to `CCn1cc(CNc2ccc(C(=O)Nc3cc4cc(OC)c(OC)cc4c(C)n3)cc2)c(C)n1`, for which the growth was 23.2% (inactive). For the compound `CCOc1ccc(Br)cc1/C=N\N=C\c1cc(Br)ccc1OCC`, the growth was 128% (inactive). `NC(=S)N/N=C\c1nccc2c(C(F)(F)F)cccc12`: the growth is -64.8% (active).

On to `O=C(Nc1ccc(N2CCNCC2)cn1)c1[nH]ncc1Nc1ncnc2sc3c(c12)CCC3`, for which the growth was -37.9% (active).

With `C/C=C/C(N)=O`, the growth was 101% (inactive). Regarding `CN(C)c1ccc(C(=C2C=CC(=[N+](C)C)C=C2)c2ccccc2Cl)cc1`, the growth is -57.8% (active) and -84.2% (active). As to `O=C(O)C1(C(=O)O)CCC1.[NH2-].[NH2-].[Pt+2]`, the growth is 106% (inactive). As for `CSc1nc2nc3c(nc2c(=O)n1C)C(=O)c1ccccc1C3=O`, the growth is -58.4% (active). For `CC1(C)CC[C@]23CC[C@]4(C)[C@H](CC[C@@H]5[C@@]6(C)CCNCC(C)(C)[C@@H]6CC[C@]54C)[C@H]2[C@H]1OC3`, the growth is 65.4% (inactive). For `CC[C@@H]1OC(=O)[C@H](C)[C@@H](O[C@H]2C[C@@](C)(OC)[C@@H](O)[C@H](C)O2)[C@H](C)[C@@H](O[C@@H]2O[C@H](C)C[C@H](N(C)C)[C@H]2O)[C@](C)(O)C[C@@H](C)[C@@H]2N[C@@H](COCCOC)O[C@H]([C@H]2C)[C@]1(C)O`, the growth was 109% (inactive). Turning to `COc1ccc(OC)c(/C=C/C(=O)N/N=C/c2ccccc2)c1`, the growth was 28.1% (inactive). With `O=C(O)CC1Cc2ccccc2C1C(=O)O` (stereo not given) the figure was 106% (inactive). As to `COc1ccc(Cl)cc1NC(=O)C(Br)C(Br)C(=O)O` (stereo not given), the growth is -79% (active). In the case of `O=C1C=C(OCC=C(Cl)Cl)C(=O)c2ccccc21`, the growth was 41.5% (inactive). The result for `CCOC(=O)C1=NN(c2ccccc2)C(=O)/C1=C\N1C(=O)/C(=C/c2cccc(O)c2)SC1=S` reads 106% (inactive); that for `CCCC[N+](C)(N)CCCC`, 106% (inactive). For `O=C(Nc1ccccc1O)c1ccccc1Nc1ccnc(C(F)(F)F)c1`, the growth is 116% (inactive).
